Experimental data from PubChem BioAssay (EPA / NIEHS).
Values joined by “and” are separate entries in the source; they are usually repeats but may differ in a detail not shown here. Identical values can stand only once. Inconclusive results are not listed. A structure can be active in one record and inactive in another. Active and inactive are the calls of the source. Rule for the calls, unless noted: active = hit-call score of the fitted dose curve at least 0.9, where 1 is the maximum; inactive = score below 0.9.

How the values were obtained:
[1] = biological target: Transcription factor E2F1 (Homo sapiens) (UniProt Q01094); assay: ATG_E2F_CIS: Attagene CIS-FACTORIAL HepG2 Assay for human E2F Transcription Factor 1 (AID 2282935); details: HepG2 Attagene cis-reporter, E2F reporter RNA transcripts; actives raise or lower the signal
Procedure, shortened: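 In this cis-factorial format, endogenous factor activity drives transfected reporters in HepG2; transcripts collected at 24 h are quantified by fluorescence after RT-PCR and capillary separation.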

[2] = ATG_GRE_CIS: Attagene CIS-FACTORIAL HepG2 Assay for human Glucocorticoid Response Elements (GRE) (AID 2282947); details: HepG2 GRE cis-reporter, Attagene multiplex mRNA; actives raise or lower the signal
Procedure, shortened: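 HepG2, transient cis-reporter transfection, 24 h. Reporter mRNA: RT-PCR then CE, fluorescence. Fit both directions vs DMSO.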

[3] = biological target: Hypoxia-inducible factor 1-alpha (Homo sapiens) (UniProt Q16665); assay: ATG_HIF1a_CIS: Attagene CIS-FACTORIAL HepG2 Assay for human Hypoxia Inducible Factor 1 (HIF1A) (AID 2282951); details: HepG2 Attagene cis-factorial HIF1a reporter transcription; actives raise or lower the signal
Procedure, shortened: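 Activity is fitted in both directions relative to DMSO. Reporter transcripts are read by RT-PCR, fluorescent primer extension and capillary electrophoresis after 24 h chemical treatment. The cells are HepG2 carrying transiently transfected cis-element-driven reporter units responding to endogenous factors.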

[4] = biological target: Hepatocyte nuclear factor 6 (Homo sapiens) (UniProt Q9UBC0); assay: ATG_HNF6_CIS: Attagene CIS-FACTORIAL HepG2 Assay for human Hepatocyte Nuclear Factor 6 (HNF6) (AID 2282952); details: HepG2 Attagene cis-factorial HNF6 reporter transcription; actives raise or lower the signal
Procedure, shortened: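 Endogenous factor activity read in transiently transfected HepG2 via promoter-regulated reporter transcripts. RNA harvested 24 h post-dosing, reverse-transcribed, PCR-amplified, FAM-labelled, HpaI-digested and resolved by capillary electrophoresis; fitted in both directions against DMSO.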

[5] = biological target: Heat shock factor protein 1 (Homo sapiens) (UniProt Q00613); assay: ATG_HSE_CIS: Attagene CIS-FACTORIAL HepG2 Assay for human Heat Shock Transcription Factor 1 (HSE) (AID 2282953); details: HepG2 HSE cis-reporter, Attagene RNA transcription; actives raise or lower the signal
Procedure, shortened: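 Reporter mRNA induction in HepG2 is measured 24 h after dosing, using transiently transfected multiplexed cis-regulated reporter units. Signal comes from capillary electrophoresis of labelled RT-PCR products, with DMSO as negative control.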

[6] = ATG_PBREM_CIS: Attagene CIS-FACTORIAL HepG2 Assay for human Phenobarbital-responsive Enhancer Module (PBREM) (AID 2282955); details: HepG2 PBREM cis-reporter, Attagene multiplexed transcription; actives raise or lower the signal
Procedure, shortened: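 Endogenous transcription factor activity was read from reporter transcripts in transiently transfected human HepG2 liver cells after 24 h dosing. RT-PCR products were fluorescently labelled, HpaI-cut and sized by capillary electrophoresis; activity fitted bidirectionally against DMSO baseline.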

[7] = ATG_PPRE_CIS: Attagene CIS-FACTORIAL HepG2 Assay for human Peroxisome Proliferator-activated Response Element (PPRE) (AID 2282958); details: HepG2 PPRE cis-element reporter, Attagene transcription factor profiling; actives raise or lower the signal
Procedure, shortened: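 Endogenous PPRE-driven transcription is measured in HepG2 cells carrying transfected multi-reporter constructs. Reporter transcripts are quantified by RT-PCR, HpaI digestion and capillary electrophoresis 24 h after dosing. DMSO baseline, bidirectional fit.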

[8] = ATG_M_06_TRANS: Attagene TRANS-FACTORIAL HepG2 Assay for M06 Transcription Factor (Internal Marker) (AID 2282983; active = hit-call score of the fitted dose curve at least 0.9, where 1 is the maximum;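 note: reporter transcript level by RT-PCR then capillary electrophoresis fluorescence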); details: HepG2 Attagene TRANS M06 internal marker reporter
Procedure, shortened: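 Background-control reporter readout: after 24 h chemical exposure of transiently transfected HepG2 (GAL4-UAS reporter units), mRNA quantified by RT-PCR with fluorescent labeling and capillary electrophoresis. Gain-of-signal fitting against DMSO baseline.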

[9] = biological target: Nuclear receptor subfamily 4 group A member 2 (Homo sapiens) (UniProt P43354); assay: ATG_NURR1_TRANS: Attagene TRANS-FACTORIAL HepG2 Assay for human Nuclear Receptor Related Protein 1 (NURR1) (AID 2282985; active = hit-call score of the fitted dose curve at least 0.9, where 1 is the maximum); details: HepG2 Attagene TRANS reporter, mRNA readout
Procedure, shortened: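 Chimeric NR-Gal4 proteins were expressed in human HepG2 cells bearing GAL4-UAS reporter units, and induced reporter mRNA was quantified 24 h post-dosing by RT-PCR and capillary electrophoresis.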

[10] = biological target: Transcriptional activator Myb (Homo sapiens) (UniProt P10242); assay: ATG_Myb_CIS: Attagene CIS-FACTORIAL HepG2 Assay for human Myeloblastosis (Myb) Proto-Oncogene Transcription Factor (AID 2282986); details: HepG2 Attagene CIS-FACTORIAL Myb reporter transcription; actives raise or lower the signal
Procedure, shortened: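 Reporter mRNA is quantified by RT-PCR and capillary electrophoresis 24 h after dosing HepG2 cells transfected with cis-regulated reporter units, which track endogenous transcription factor activity. Gain and loss of signal are fitted versus DMSO baseline.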

[11] = biological target: Nuclear respiratory factor 1 (Homo sapiens) (UniProt Q16656); assay: ATG_NRF1_CIS: Attagene CIS-FACTORIAL HepG2 Assay for human Nuclear Respiratory Factor 1 (NRF1) Orphan Gene (AID 2282987); details: HepG2 NRF1 cis-element reporter, Attagene multiplex; actives raise or lower the signal
Procedure, shortened: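 Endogenous NRF1-driven reporter transcription in transfected HepG2 cells after 24 h treatment. Readout: RT-PCR products, 6-FAM labelled and resolved by capillary electrophoresis; changes fitted both directions relative to DMSO.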

[12] = biological target: Retinoic acid receptor RXR-alpha (Homo sapiens) (UniProt P19793); assay: ATG_RXRa_TRANS: Attagene TRANS-FACTORIAL HepG2 Assay for human Retinoid X Receptor alpha (RXRa) (AID 2283012; active = hit-call score of the fitted dose curve at least 0.9, where 1 is the maximum)
Procedure, shortened: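 Chimeric NR-GAL4 trans-activation in HepG2, 24 h treatment; reporter transcripts quantified by fluorescence on capillary electrophoresis, analysed for upward change from DMSO.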

[13] = ATG_M_61_CIS: Attagene CIS-FACTORIAL HepG2 Assay for M61 Transcription Factor (Internal Marker) (AID 2282937); details: HepG2 Attagene CIS-FACTORIAL M61 internal marker reporter; actives raise or lower the signal
Procedure, shortened: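 Readout is reporter mRNA by RT-PCR, fluorescent primer extension and capillary electrophoresis, with gain or loss fitted relative to DMSO. Transfected HepG2 cells carrying endogenous-TF-driven cis reporters were exposed to chemicals for 24 hours.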

[14] = ATG_ISRE_CIS: Attagene CIS-FACTORIAL HepG2 Assay for human Interferon Regulatory Factor 1 (IRF1) binding to an Interferon-Stimulated Response Element (ISRE) (AID 2282948); details: HepG2 ISRE cis-reporter (Attagene), mRNA transcription readout; actives raise or lower the signal
Procedure, shortened: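 Endogenous transcription factor activity read as reporter transcript abundance via RT-PCR and capillary electrophoresis. HepG2 cells transiently transfected, 24 h chemical exposure. Gain or loss fitted against DMSO baseline.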

[15] = ATG_MRE_CIS: Attagene CIS-FACTORIAL HepG2 Assay for human Metal Responsive Element (MRE) (AID 2282954); details: HepG2 MRE cis-reporter transcription, Attagene multiplex; actives raise or lower the signal
Procedure, shortened: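 Readout: capillary electrophoresis of 6-FAM-labelled, HpaI-digested RT-PCR reporter products. System: HepG2 cells carrying transient multiplexed cis reporters, dosed 24 h. Analysis: bidirectional fit, DMSO baseline.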

[16] = ATG_TCF_b_cat_CIS: Attagene CIS-FACTORIAL HepG2 Assay for human T-Cell-Factor with beta-catenin (TCF/b-cat) (AID 2282965); details: HepG2 TCF/beta-catenin cis-reporter transcription, actives raise or lower the signal
Procedure, shortened: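 HepG2 cells transiently transfected with multiple cis-promoter-regulated reporter transcription units, so endogenous transcription factor activity is measured. Reporter mRNA read 24 hours after dosing by RT-PCR, fluorescent labelling and capillary electrophoresis; bidirectional fitting against DMSO.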

[17] = biological target: Cellular tumor antigen p53 (Homo sapiens) (UniProt P04637); assay: TOX21_p53_BLA_p3_ratio: Tox21 HCT-116 p53 Agonism Beta-lactamase Assay, Ratio, Phase 3 (AID 2283596; active = hit-call score of the fitted dose curve at least 0.9, where 1 is the maximum)
Procedure, shortened: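 Cells were seeded at 4000/well, rested 5 h at 37C, then dosed with DMSO compound solutions (217-fold dilution) for 16 h. CCF4-AM substrate was loaded for 2 h at room temperature, and the 460/530 nm emission ratio was fitted for gain of signal versus DMSO.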

[18] = biological target: Cellular tumor antigen p53 (Homo sapiens) (UniProt P04637); assay: TOX21_p53_BLA_p5_ratio: Tox21 HCT-116 p53 Agonism Beta-lactamase Assay, Ratio, Phase 5 (AID 2283599; active = hit-call score of the fitted dose curve at least 0.9, where 1 is the maximum)
Procedure, shortened: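 HCT-116 cells carrying a p53-inducible beta-lactamase reporter were seeded at 4000 cells/well and dosed after 5 h with compound in DMSO (217-fold dilution). After 16 h at 37C, CCF4-AM substrate was added for 2 h, and the 460/530 nm emission ratio was scored as gain-of-signal versus DMSO.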

[19] = biological target: Cellular tumor antigen p53 (Homo sapiens) (UniProt P04637); assay: TOX21_p53_BLA_p2_ratio: Tox21 HCT-116 p53 Agonism Beta-lactamase Assay, Ratio, Phase 2 (AID 2283592; active = hit-call score of the fitted dose curve at least 0.9, where 1 is the maximum)
Procedure, shortened: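 Read-out is the blue/green (460/530 nm, 405 nm excitation) ratio after 2 h CCF4-AM loading, fitted as gain versus DMSO. Compounds, pinned at 217-fold dilution from DMSO stocks, stayed 16 h on HCT-116 beta-lactamase reporter cells seeded 5 h earlier.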

[20] = biological target: Cellular tumor antigen p53 (Homo sapiens) (UniProt P04637); assay: TOX21_p53_BLA_p4_ratio: Tox21 HCT-116 p53 Agonism Beta-lactamase Assay, Ratio, Phase 4 (AID 2283601; active = hit-call score of the fitted dose curve at least 0.9, where 1 is the maximum)
Procedure, shortened: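 HCT116 cells carrying an inducible beta-lactamase reporter were plated at 4000 cells/well, rested 5 h, then exposed to compounds in DMSO (217-fold dilution) for 16 h at 37C. CCF4-AM substrate was loaded 2 h at room temperature; 460/530 nm emission ratio scored gain-of-signal versus DMSO.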

Measured: AC50

Transcription factor E2F1 (Homo sapiens), sequence (Q01094 whole entry, looked up): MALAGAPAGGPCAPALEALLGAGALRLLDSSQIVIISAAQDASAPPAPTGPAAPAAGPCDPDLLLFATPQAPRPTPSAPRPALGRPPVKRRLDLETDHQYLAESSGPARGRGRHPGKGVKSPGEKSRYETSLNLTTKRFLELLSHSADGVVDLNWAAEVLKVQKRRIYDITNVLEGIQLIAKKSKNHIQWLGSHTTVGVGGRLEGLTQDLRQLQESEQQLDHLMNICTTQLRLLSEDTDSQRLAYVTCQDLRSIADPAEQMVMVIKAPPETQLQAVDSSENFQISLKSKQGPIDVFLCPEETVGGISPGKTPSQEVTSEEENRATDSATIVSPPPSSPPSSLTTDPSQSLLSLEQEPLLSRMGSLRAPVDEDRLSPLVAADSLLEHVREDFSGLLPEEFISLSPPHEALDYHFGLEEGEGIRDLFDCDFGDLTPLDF
Cellular tumor antigen p53 (Homo sapiens), sequence (P04637 whole entry, looked up): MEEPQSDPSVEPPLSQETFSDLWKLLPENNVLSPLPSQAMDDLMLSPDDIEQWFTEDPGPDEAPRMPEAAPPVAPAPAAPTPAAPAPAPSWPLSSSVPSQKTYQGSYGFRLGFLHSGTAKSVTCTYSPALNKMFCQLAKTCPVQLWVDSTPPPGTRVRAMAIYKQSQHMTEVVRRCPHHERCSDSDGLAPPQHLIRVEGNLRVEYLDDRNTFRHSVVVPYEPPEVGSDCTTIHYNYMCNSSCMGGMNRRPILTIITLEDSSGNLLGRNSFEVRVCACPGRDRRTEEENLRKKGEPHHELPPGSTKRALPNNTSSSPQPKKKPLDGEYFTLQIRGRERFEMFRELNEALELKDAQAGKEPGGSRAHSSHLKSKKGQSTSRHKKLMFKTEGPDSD
Transcriptional activator Myb (Homo sapiens), sequence (P10242 whole entry, looked up): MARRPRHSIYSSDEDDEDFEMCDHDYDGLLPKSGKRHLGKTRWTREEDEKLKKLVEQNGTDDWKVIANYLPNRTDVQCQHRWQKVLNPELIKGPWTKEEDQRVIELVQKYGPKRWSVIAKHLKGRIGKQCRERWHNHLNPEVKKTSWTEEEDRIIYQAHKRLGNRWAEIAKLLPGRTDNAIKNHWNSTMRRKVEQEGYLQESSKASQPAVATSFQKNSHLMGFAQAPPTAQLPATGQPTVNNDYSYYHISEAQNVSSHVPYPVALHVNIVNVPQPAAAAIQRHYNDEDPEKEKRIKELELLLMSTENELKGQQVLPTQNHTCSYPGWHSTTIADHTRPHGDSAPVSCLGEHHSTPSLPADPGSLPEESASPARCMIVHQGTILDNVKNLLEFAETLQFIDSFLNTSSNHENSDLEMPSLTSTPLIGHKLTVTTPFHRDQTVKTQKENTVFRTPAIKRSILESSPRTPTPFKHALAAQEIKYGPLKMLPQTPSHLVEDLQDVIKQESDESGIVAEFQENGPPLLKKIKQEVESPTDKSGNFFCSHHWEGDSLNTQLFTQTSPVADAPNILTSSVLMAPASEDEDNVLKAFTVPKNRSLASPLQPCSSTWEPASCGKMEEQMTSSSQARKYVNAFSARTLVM
Retinoic acid receptor RXR-alpha (Homo sapiens), sequence (P19793 whole entry, looked up, the tested form may be a part): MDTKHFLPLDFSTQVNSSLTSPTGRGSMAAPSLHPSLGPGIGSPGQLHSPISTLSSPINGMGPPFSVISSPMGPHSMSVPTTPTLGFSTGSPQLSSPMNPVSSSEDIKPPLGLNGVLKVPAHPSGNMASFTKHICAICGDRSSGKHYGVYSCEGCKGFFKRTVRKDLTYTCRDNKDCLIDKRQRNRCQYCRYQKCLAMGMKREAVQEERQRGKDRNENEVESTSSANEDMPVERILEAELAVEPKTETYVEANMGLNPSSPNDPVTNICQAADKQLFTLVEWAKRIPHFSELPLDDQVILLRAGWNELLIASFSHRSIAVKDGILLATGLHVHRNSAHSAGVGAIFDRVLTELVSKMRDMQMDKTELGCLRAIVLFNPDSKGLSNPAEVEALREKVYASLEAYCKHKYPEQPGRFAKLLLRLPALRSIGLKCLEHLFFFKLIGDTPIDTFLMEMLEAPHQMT
Nuclear respiratory factor 1 (Homo sapiens), sequence (Q16656 whole entry, looked up): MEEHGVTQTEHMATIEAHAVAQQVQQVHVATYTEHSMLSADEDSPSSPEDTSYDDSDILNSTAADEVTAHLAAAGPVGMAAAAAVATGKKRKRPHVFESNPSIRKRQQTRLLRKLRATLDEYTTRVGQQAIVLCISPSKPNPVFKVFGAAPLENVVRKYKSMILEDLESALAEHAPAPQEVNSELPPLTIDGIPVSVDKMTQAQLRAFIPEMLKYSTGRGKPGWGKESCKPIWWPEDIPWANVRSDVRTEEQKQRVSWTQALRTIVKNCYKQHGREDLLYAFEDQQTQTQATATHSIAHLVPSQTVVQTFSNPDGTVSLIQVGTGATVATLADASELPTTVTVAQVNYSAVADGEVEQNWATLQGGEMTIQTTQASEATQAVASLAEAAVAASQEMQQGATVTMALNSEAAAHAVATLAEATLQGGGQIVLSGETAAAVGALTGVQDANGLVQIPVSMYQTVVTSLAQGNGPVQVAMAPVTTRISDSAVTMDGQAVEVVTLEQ
Heat shock factor protein 1 (Homo sapiens), sequence (Q00613 whole entry, looked up): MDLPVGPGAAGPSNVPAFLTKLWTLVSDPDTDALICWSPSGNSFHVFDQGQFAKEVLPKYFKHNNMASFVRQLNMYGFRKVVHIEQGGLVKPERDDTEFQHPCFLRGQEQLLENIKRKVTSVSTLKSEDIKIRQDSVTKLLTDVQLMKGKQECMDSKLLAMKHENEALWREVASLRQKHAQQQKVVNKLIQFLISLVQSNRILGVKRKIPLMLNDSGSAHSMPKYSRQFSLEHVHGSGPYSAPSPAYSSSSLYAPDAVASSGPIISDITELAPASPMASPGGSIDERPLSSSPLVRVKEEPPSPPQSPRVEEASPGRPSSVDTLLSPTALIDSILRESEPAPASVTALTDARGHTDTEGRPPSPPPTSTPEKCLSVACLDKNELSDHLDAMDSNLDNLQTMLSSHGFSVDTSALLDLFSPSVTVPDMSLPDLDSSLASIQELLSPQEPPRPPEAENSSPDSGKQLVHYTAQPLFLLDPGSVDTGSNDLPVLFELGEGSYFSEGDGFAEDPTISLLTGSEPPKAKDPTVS
Nuclear receptor subfamily 4 group A member 2 (Homo sapiens), sequence (P43354 whole entry, looked up, the tested form may be a part): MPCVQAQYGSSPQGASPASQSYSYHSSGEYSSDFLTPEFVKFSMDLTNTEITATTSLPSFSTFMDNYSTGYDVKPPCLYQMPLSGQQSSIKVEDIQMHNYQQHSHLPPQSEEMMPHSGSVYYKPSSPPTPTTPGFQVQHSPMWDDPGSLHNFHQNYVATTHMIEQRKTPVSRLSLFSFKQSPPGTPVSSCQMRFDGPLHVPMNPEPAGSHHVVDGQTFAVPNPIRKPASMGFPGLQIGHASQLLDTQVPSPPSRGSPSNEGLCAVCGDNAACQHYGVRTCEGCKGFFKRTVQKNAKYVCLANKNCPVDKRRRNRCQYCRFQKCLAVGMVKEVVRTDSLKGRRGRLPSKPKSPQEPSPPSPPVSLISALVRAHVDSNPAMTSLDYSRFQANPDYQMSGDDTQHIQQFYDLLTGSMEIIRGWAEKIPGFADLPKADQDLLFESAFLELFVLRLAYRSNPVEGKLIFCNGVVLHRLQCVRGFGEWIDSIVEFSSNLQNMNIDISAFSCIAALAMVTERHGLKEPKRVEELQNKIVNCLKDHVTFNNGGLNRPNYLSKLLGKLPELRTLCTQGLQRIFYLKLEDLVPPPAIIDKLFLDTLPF
Hepatocyte nuclear factor 6 (Homo sapiens), sequence (Q9UBC0 whole entry, looked up): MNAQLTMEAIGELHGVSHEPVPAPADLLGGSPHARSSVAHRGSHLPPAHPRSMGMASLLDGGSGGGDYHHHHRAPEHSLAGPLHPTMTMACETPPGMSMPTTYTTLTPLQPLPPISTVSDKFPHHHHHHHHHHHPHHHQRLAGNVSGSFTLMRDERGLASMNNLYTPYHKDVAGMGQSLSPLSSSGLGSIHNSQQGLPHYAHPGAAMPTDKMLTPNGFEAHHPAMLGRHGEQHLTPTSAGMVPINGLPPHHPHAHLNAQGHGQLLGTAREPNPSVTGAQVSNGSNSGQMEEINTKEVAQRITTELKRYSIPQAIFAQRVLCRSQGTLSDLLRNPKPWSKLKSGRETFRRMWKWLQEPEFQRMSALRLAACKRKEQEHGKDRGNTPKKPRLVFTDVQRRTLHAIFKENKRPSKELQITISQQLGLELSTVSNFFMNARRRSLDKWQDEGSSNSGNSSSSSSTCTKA
Hypoxia-inducible factor 1-alpha (Homo sapiens), sequence (Q16665 whole entry, looked up): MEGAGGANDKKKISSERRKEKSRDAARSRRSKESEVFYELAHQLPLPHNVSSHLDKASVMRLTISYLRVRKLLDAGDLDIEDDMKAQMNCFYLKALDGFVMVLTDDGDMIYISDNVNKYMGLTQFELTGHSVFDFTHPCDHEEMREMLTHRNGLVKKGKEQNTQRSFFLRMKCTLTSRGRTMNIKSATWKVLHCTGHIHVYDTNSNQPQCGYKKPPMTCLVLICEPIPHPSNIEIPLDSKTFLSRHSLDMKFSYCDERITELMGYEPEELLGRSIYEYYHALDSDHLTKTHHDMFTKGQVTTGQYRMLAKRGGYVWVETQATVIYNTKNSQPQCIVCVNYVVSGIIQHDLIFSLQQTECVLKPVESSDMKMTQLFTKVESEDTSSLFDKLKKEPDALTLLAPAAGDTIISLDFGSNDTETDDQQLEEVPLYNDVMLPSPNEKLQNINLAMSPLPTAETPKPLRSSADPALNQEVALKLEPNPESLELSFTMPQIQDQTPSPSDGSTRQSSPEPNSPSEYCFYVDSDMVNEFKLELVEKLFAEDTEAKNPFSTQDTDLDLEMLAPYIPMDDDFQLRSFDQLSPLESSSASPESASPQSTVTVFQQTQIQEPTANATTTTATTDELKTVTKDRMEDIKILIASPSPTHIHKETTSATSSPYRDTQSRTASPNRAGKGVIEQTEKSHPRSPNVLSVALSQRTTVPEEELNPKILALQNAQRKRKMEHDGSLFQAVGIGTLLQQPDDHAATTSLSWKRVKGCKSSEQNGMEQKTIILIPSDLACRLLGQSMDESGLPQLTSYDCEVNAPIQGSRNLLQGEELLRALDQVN

CCC(=O)c1ccc(Cl)cc1
inactive: [1] | [2] | [3] | [4] | [5] | [6] | [7] | [8] | [9] | [10] | [11] | [12]

CN(C)C(=O)C(c1ccccc1)c1ccccc1
inactive: [1] | [13] | [14] | [3] | [5] | [15] | [6] | [7] | [16] | [9] | [10] | [11] | [12] | [17] | [18]

CC(C)C#N
inactive: [1] | [13] | [2] | [4] | [5] | [6] | [7] | [16] | [11] | [12]

Nc1ccc(Cl)c(Cl)c1
active: [14] 135 µM
inactive: [1] | [13] | [3] | [4] | [5] | [15] | [6] | [7] | [16] | [8] | [10] | [11] | [12] | [19] | [17] | [18] | [20]

C#CC1(O)CCCCC1
inactive: [1] | [14] | [3] | [5] | [15] | [16] | [8] | [9] | [10] | [11] | [19] | [17] | [20]

N#CCNCC#N
inactive: [1] | [13] | [3] | [5] | [6] | [7] | [8] | [9] | [10] | [12] | [19] | [20]

C[C@]12CC[C@H]3[C@@H](CC[C@@]45O[C@@H]4C(O)=C(C#N)C[C@]35C)[C@@H]1CC[C@@H]2O
active: [14] 100 µM | [3] 64.5 µM | [16] 75 µM | [19] 64.6 µM and 35.9 µM | [17] 67 µM | [20] 65.8 µM
inactive: [1] | [13] | [4] | [5] | [6] | [7] | [8] | [9] | [10] | [12] | [17] | [20]

S=c1[nH]c2ccccc2[nH]1
inactive: [13] | [2] | [14] | [4] | [6] | [16] | [8] | [9] | [10] | [17] | [20]

Cc1ccc(OP(=O)(Oc2ccc(C)cc2)Oc2ccc(C)cc2)cc1 (tested in a mixture with another compound)
inactive: [13] | [2] | [3] | [4] | [15] | [7] | [8] | [11] | [12] | [19] | [17] | [18] | [20]
active: [14] 100 µM

C=Cc1cccc(CCl)c1
active: [2] 100 µM | [14] 100 µM
inactive: [1] | [13] | [3] | [5] | [15] | [6] | [9] | [10] | [19] | [17] | [18] | [20]

[CH3][Sn]([CH3])([Cl])[Cl]
inactive: [1] | [13] | [14] | [3] | [4] | [15] | [6] | [7] | [16] | [9] | [10] | [11]
